Measured values as given in PubChem BioAssay (Tox21).
Results filed as inconclusive are left out. More than one record can exist for a structure, and the calls need not agree. Active and inactive are the calls of the source. Unless noted, the call rests on the fitted dose curve; in most records, active means well fitted curve in the direction sought with a large enough effect in the repeat runs; inconclusive means weak or mixed curves; inactive means no such curve, though single readings can be large; an effect the other way counts as inactive or inconclusive.

Columns and labels:
[1] = qHTS assay to identify aromatase inhibitors - cell viability counter screen (AID 743084);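 further: cells stimulated with testosterone during compound exposure; nearly all actives have a fitted effect of over 55% in size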
[2] = biological target: Aryl hydrocarbon receptor (Homo sapiens) (UniProt P35869); assay: qHTS assay to identify small molecule that activate the aryl hydrocarbon receptor (AhR) signaling pathway (AID 743085); further: nearly all actives have a fitted effect of over 15% in size; further: potency means the concentration at half of the fitted maximal effect;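 on activation: HG2L7.5c1 human HepG2 liver cells with stably integrated DRE-driven firefly reporter; series mostly up to about 70 µM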
Procedure, shortened: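 24 h compound exposure, 37C, HepG2-derived HG2L7.5c1 cells with DRE-responsive luciferase. Readouts: fluorescence viability, then luminescence at room temperature after 30 min.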

[3] = qHTS assay to identify small molecule that activate the aryl hydrocarbon receptor (AhR) signaling pathway - cell viability counter screen (AID 743086);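 further: HepG2 liver cells carrying the AhR DRE luciferase reporter; series mostly up to about 70 µM; nearly all actives have a fitted effect of over 45% in size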
Procedure, shortened: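 HepG2-AhR-luc (HG2L7.5c1) cells, 4000/well, treated 24 h at 37 C with compound; viability measured as CellTiter-Fluor fluorescence after 30 min in the same wells as the luciferase read.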

[4] = biological target: Peroxisome proliferator-activated receptor gamma (Homo sapiens) (UniProt P37231); assay: qHTS assay to identify small molecule agonists of the peroxisome proliferator-activated receptor gamma (PPARg) signaling pathway (AID 743094; active means well fitted activation curve with a large enough effect in the signal ratio in the repeat runs, not every such curve was filed as active; the % refers to the signal ratio)
Procedure, shortened: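 Beta-lactamase FRET fluorescence was the read-out after a 1 h room-temperature substrate step, following 17 h compound treatment at 37C of HEK293H cells expressing a UAS-driven bla reporter responsive to PPARg.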

[5] = qHTS assay to identify small molecule antagonists of the peroxisome proliferator-activated receptor gamma (PPARg) signaling pathway - cell viability counter screen (AID 743194); further: nearly all actives have a fitted effect of over 55% in size
Procedure, shortened: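 Cytotoxicity counter screen in PPARg-bla HEK293H cells, same wells as reporter assay. Compounds plus 50 nM rosiglitazone (final) for 17 h at 37 C, then viability read by CellTiter-Glo luminescence.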

[6] = qHTS assay for small molecule agonists of the antioxidant response element (ARE) signaling pathway (AID 743202; active means well fitted activation curve with a large enough effect in the signal ratio in the repeat runs, not every such curve was filed as active; the % refers to the signal ratio)
Procedure, shortened: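 ARE-bla HepG2 cells (beta-lactamase reporter under the antioxidant response element), plated 5 hours, then exposed to compounds 16 hours at 37 C. LiveBLAzer B/G FRET substrate added for 2 hours at room temperature; fluorescence intensity read.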

[7] = qHTS assay for small molecule agonists of the antioxidant response element (ARE) signaling pathway - cell viability counter screen (AID 743203; calls by dose curve; further: nearly all actives have a fitted effect of over 55% in size)
Procedure, shortened: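 HepG2 cells carrying ARE-driven beta-lactamase; 2,000 cells/well; 5 hrs plating; compound pinned from DMSO; 16 hrs 37C/5% CO2; CellTiter-Glo added; 30 min RT; luminescence.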

[8] = qHTS assay for small molecule activators of the heat shock response signaling pathway - cell viability counter screen (AID 743209); further: nearly all actives have a fitted effect of over 50% in size
Procedure, shortened: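 Luminescence from CellTiter-Glo, added after the beta-lactamase FRET read, gave the viability signal. Cells were HSE-bla HeLa treated with DMSO-dissolved compounds for 5 h at 37 C following overnight plating.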

[9] = qHTS assay for small molecule activators of the heat shock response signaling pathway (AID 743210; active means well fitted activation curve with a large enough effect in the signal ratio in the repeat runs, with a control signal flat, not every such curve was filed as active; the % refers to the signal ratio; further: series mostly up to about 63 µM)
Procedure, shortened: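 HSE-bla HeLa cells (beta-lactamase reporter under heat shock response elements), plated overnight, then exposed to compounds 5 h at 37 C; LiveBLAzer B/G FRET substrate added, 2.5 h at room temperature, fluorescence intensity read.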

[10] = qHTS assay to identify small molecule agonists of the peroxisome proliferator-activated receptor delta (PPARd) signaling pathway - cell viability counter screen (AID 743211); further: nearly all actives have a fitted effect of over 55% in size
Procedure, shortened: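 Luminescent ATP viability assay (CellTiter-Glo, 30 min RT) in UAS-bla HEK293H cells carrying the PPAR delta reporter construct, 3000 cells/well, after a 17 h compound treatment at 37 C.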

[11] = biological target: Peroxisome proliferator-activated receptor delta (Homo sapiens) (UniProt Q03181); assay: qHTS assay to identify small molecule agonists of the peroxisome proliferator-activated receptor delta (PPARd) signaling pathway (AID 743212; calls by dose curve)
Procedure, shortened: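 GeneBLAzer UAS-bla HEK293H cells carrying a PPARδ construct were exposed to compounds at 37 °C. Beta-lactamase activity was read by FRET fluorescence after 2 h at room temperature with LiveBLAzer B/G substrate.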

[12] = qHTS assay to identify small molecule agonists of the farnesoid-X-receptor (FXR) signaling pathway - cell viability counter screen (AID 743218); further: nearly all actives have a fitted effect of over 45% in size
Procedure, shortened: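 HEK 293T FXR-bla cells; 5 h pre-incubation, 16 h compound exposure at 37 C; LiveBLAzer substrate 2 h RT, then CellTiter-Glo 30 min RT, luminescence.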

[13] = qHTS assay to identify small molecule antagonists of the farnesoid-X-receptor (FXR) signaling pathway - cell viability counter screen (AID 743221; active means well fitted cell-killing curve with a large enough effect in the repeat runs, not every such curve was filed as active; further: nearly all actives have a fitted effect of over 50% in size)
Procedure, shortened: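 In GeneBLAzer FXR-UAS-bla HEK 293T cells stimulated with 50 uM chenodeoxycholic acid (final), compounds acted for 16 h at 37 C. Viability was assessed afterwards by CellTiter-Glo luminescence.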

[14] = biological target: Vitamin D3 receptor (Homo sapiens) (UniProt P11473); assay: qHTS assay to identify small molecule antagonists of the vitamin D receptor (VDR) signaling pathway (AID 743223; active means well fitted inhibition curve with a large enough effect in the signal ratio in the repeat runs, not every such curve was filed as active; the % refers to the signal ratio)
Procedure, shortened: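 Agonist 1alpha,25-dihydroxyvitamin D3 (3 nM in well) was added with each compound to VDR-bla cells preincubated 4 h. Cells stood 16 h at 37C, then FRET substrate 2 h at room temperature; fluorescence intensity recorded.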

[15] = qHTS assay to identify small molecule antagonists of the peroxisome proliferator-activated receptor delta (PPARd) signaling pathway - cell viability counter screen (AID 743213); further: nearly all actives have a fitted effect of over 50% in size
Procedure, shortened: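 CellTiter-Glo was added to PPARd-bla HEK293H wells following 17 h compound treatment in the presence of 300 nM L165041. Luminescence was recorded after 30 min at room temperature.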

[16] = biological target: Vitamin D3 receptor (Homo sapiens) (UniProt P11473); assay: qHTS assay to identify small molecule agonists of the vitamin D receptor (VDR) signaling pathway (AID 743222; calls by dose curve)
Procedure, shortened: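 VDR-bla cells, 2,000/well; 4 h preincubation 37C; cpd (DMSO) 16 h; LiveBLAzer B/G substrate 2 h RT; fluorescence intensity read.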

[17] = biological target: Peroxisome proliferator-activated receptor gamma (Homo sapiens) (UniProt P37231); assay: qHTS assay to identify small molecule antagonists of the peroxisome proliferator-activated receptor gamma (PPARg) signaling pathway (AID 743191; calls by dose curve; further: series mostly up to about 63 µM; nearly all actives have a fitted effect of over 30% in size)
Procedure, shortened: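 GeneBLAzer PPARg UAS-bla HEK293H cells, 5 h post-plating, exposed to compounds 17 h at 37C. LiveBLAzer B/G FRET substrate added for 1 h at room temperature; beta-lactamase reporter read by fluorescence intensity.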

[18] = biological target: Peroxisome proliferator-activated receptor delta (Homo sapiens) (UniProt Q03181); assay: qHTS assay to identify small molecule antagonists of the peroxisome proliferator-activated receptor delta (PPARd) signaling pathway (AID 743215; active means well fitted inhibition curve with a large enough effect in the signal ratio in the repeat runs, not every such curve was filed as active; the % refers to the signal ratio;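 further: cells stimulated with agonist L165041 at 300 nM final during compound exposure; series mostly up to about 62 µM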)
Procedure, shortened: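 Read-out is beta-lactamase FRET fluorescence, measured 2 h after substrate addition at room temperature. Beforehand, UAS-bla HEK293H cells carrying the PPARd reporter were exposed to compounds with L165041 at 300 nM final for 17 h at 37 C.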

[19] = biological target: Bile acid receptor (Homo sapiens) (UniProt Q96RI1); assay: qHTS assay to identify small molecule agonists of the farnesoid-X-receptor (FXR) signaling pathway (AID 743220; active means well fitted activation curve with a large enough effect in the signal ratio in the repeat runs, not every such curve was filed as active; the % refers to the signal ratio)
Procedure, shortened: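 Beta-lactamase reporter under UAS control in GeneBLAzer FXR HEK 293T cells (5000/well) measured with LiveBLAzer FRET substrate after 2 h at room temperature. Compound exposure lasted 16 h at 37C.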

[20] = biological target: Bile acid receptor (Homo sapiens) (UniProt Q96RI1); assay: qHTS assay to identify small molecule antagonists of the farnesoid-X-receptor (FXR) signaling pathway (AID 743217; active means well fitted inhibition curve with a large enough effect in the signal ratio in the repeat runs, not every such curve was filed as active; the % refers to the signal ratio)
Procedure, shortened: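 HEK 293T FXR-UAS-bla, 5000 cells/well; compound + CDCA 50 uM final; 16 h, 37 °C; B/G FRET substrate 2 h RT; fluorescence.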

Measured: Potency

Chain of Peroxisome proliferator-activated receptor gamma (Homo sapiens) (P37231 whole entry, looked up): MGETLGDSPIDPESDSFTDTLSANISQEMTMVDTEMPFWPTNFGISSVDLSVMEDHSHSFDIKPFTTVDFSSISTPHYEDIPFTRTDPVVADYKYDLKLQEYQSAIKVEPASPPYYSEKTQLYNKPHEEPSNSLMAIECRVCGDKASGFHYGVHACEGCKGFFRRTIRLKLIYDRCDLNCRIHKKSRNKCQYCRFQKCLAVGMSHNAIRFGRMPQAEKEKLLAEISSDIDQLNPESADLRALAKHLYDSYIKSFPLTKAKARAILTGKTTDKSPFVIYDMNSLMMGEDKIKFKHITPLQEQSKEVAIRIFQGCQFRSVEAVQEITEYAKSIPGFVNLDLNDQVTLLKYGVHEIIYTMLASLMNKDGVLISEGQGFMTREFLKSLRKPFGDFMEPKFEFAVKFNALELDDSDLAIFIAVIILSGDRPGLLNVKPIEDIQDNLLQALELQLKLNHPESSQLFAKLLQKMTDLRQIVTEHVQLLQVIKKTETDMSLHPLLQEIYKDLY
Chain of Peroxisome proliferator-activated receptor delta (Homo sapiens) (Q03181 whole entry, looked up): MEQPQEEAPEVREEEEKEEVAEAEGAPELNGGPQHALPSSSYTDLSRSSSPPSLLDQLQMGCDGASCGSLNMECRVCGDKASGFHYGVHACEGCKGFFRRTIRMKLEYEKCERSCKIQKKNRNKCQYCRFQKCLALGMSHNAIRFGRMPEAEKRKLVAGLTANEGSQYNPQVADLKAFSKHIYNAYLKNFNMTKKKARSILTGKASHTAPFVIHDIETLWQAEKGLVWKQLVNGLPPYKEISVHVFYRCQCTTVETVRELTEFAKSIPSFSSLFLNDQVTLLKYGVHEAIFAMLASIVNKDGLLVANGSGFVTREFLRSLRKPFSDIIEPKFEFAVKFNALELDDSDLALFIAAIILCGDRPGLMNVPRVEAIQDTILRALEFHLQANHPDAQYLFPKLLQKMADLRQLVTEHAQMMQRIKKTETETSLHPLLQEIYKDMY
Chain of Aryl hydrocarbon receptor (Homo sapiens) (P35869 whole entry, looked up): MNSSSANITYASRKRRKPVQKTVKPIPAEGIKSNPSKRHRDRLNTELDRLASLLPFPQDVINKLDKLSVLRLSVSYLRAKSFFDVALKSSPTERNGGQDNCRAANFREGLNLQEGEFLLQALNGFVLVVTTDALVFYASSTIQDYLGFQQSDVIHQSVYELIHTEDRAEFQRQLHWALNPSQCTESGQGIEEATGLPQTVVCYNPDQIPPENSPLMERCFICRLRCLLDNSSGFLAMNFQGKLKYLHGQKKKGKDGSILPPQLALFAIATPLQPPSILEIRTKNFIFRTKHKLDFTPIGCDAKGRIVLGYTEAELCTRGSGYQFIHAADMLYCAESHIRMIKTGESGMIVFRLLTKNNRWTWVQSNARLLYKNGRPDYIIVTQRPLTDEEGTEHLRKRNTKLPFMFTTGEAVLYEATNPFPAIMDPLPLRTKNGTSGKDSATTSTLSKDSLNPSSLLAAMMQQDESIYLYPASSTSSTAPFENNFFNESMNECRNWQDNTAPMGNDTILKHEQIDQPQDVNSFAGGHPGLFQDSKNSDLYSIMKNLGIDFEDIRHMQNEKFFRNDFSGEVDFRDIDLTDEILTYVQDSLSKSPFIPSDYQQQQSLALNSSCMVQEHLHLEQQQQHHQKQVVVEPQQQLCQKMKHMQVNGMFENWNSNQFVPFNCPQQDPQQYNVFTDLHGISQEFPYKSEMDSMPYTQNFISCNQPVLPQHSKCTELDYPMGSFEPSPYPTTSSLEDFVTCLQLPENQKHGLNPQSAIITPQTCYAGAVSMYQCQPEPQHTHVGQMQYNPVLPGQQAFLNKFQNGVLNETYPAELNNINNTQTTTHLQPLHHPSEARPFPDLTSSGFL
Chain of Vitamin D3 receptor (Homo sapiens) (P11473 whole entry, looked up): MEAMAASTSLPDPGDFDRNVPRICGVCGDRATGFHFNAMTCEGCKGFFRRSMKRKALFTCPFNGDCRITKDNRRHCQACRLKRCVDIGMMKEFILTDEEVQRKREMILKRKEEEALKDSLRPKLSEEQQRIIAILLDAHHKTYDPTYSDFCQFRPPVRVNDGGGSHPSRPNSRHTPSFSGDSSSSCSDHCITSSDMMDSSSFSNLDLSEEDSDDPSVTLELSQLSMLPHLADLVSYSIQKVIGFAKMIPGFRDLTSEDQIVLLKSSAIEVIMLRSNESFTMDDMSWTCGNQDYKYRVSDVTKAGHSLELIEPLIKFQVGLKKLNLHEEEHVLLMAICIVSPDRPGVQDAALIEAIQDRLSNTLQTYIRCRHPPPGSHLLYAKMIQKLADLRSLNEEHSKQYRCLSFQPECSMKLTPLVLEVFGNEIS
Chain of Bile acid receptor (Homo sapiens) (Q96RI1 whole entry, looked up): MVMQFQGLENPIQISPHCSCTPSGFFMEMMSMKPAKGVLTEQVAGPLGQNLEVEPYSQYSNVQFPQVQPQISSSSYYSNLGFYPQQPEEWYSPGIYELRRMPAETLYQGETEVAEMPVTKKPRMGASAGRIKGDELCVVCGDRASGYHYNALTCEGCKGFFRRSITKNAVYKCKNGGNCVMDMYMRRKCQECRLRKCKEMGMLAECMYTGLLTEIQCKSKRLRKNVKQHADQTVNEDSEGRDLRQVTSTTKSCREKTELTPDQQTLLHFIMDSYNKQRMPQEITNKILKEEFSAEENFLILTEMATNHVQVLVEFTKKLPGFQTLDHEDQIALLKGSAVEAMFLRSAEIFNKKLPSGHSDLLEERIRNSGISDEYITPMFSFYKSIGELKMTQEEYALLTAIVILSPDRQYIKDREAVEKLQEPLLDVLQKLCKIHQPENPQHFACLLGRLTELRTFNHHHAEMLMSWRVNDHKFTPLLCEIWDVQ

CC(=O)Nc1cccc(C)c1
inactive: [1] | [2] | [3] | [4] | [5] | [6] | [7] | [8] | [9] | [10] | [11] | [12] | [13] | [14]

CCCCN
inactive: [1] | [2] | [3] | [4] | [5] | [6] | [7] | [8] | [10] | [11] | [15] | [13] | [16]

FC(F)(F)c1ccccc1-n1ccnc1
inactive: [1] | [2] | [3] | [4] | [17] | [7] | [8] | [9] | [10] | [18] | [16] | [14]

Nc1cccc(O)c1
active: [2] 35.4 µM
inactive: [1] | [3] | [4] | [5] | [6] | [7] | [8] | [9] | [15] | [18] | [12] | [19] | [13] | [16] | [14]

Oc1cn2c(n1)Nc1ccc(Cl)c(Cl)c1C2
23.7 µM (active) and inactive: [2]
inactive: [1] | [3] | [4] | [5] | [7] | [8] | [10] | [18] | [12] | [13] | [16] | [14]

Cc1nc2n(c(=O)c1CCN1CCC(c3noc4cc(F)ccc34)CC1)CCC[C@H]2O
inactive: [1] | [3] | [4] | [17] | [5] | [6] | [8] | [9] | [10] | [11] | [15] | [18] | [20] | [12] | [19] | [13] | [16] | [14]

CC(N)C(=O)OC(C)(C)Cc1ccc(Cl)cc1 (stereo not given)
inactive: [1] | [3] | [4] | [17] | [5] | [6] | [7] | [8] | [9] | [10] | [11] | [18] | [13] | [16] | [14]

O=C(O)c1cc(Br)c(O)c(Br)c1
inactive: [1] | [3] | [4] | [17] | [5] | [6] | [7] | [8] | [9] | [10] | [15] | [20] | [12] | [19] | [13] | [16] | [14]

CCCCNc1ccc(C(=O)OCCN(C)C)cc1
inactive: [1] | [2] | [3] | [5] | [7] | [8] | [9] | [15] | [18] | [13] | [16] | [14]

CC(C(=O)O)c1ccc2c(c1)CC(=O)c1ccccc1S2 (stereo not given)
inactive: [1] | [2] | [3] | [5] | [6] | [8] | [9] | [15] | [18] | [12] | [13]

CCCCCCOC(=O)CC
inactive: [1] | [3] | [4] | [17] | [5] | [6] | [8] | [9] | [10] | [15] | [12] | [19] | [16] | [14]

ClCCCl
inactive: [1] | [3] | [4] | [17] | [5] | [6] | [7] | [8] | [9] | [10] | [11] | [18] | [13] | [16] | [14]

CC1(C)S[C@@H]2[C@H](N=CN3CCCCCC3)C(=O)N2[C@H]1C(=O)O
inactive: [1] | [3] | [4] | [17] | [5] | [6] | [7] | [8] | [9] | [11] | [18] | [12] | [13] | [16] | [14]
